# Test results as given in PubChem BioAssay (EPA / NIEHS).
# Several values for one entry are separate records, joined by “and”; a condition that tells them apart may be missing. Equal entries are not always repeated. Results filed as inconclusive are left out. More than one record can exist for a structure, and the calls need not agree. Activity calls are given as the source filed them. The calls were made as follows, unless noted: active = hit-call score of the fitted dose curve at least 0.9, where 1 is the maximum; inactive = score below 0.9.
# Target: human Retinoic Acid Receptor beta (RARb), RARB (gene 5915) (UniProt P10826)
# Sequence (P10826 whole entry, looked up): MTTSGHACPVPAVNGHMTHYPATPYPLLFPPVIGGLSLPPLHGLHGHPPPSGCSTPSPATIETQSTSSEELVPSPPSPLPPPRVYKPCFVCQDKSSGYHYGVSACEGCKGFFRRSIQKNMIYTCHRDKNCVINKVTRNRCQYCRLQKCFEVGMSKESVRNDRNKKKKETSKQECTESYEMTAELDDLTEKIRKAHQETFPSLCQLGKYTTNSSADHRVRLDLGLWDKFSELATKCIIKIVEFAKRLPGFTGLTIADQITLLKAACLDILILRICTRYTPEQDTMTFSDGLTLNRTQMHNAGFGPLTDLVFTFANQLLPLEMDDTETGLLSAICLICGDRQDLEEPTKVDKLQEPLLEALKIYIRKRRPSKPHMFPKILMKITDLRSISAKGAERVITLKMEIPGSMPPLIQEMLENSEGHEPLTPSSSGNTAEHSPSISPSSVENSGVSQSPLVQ
# Experiment: ATG_RARb_TRANS: Attagene TRANS-FACTORIAL HepG2 Assay for human Retinoic Acid Receptor beta (AID 2283004; active = hit-call score of the fitted dose curve at least 0.9, where 1 is the maximum)
# Conditions: not given
# Method in brief: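 Fluorescent capillary-electrophoresis detection of GAL4-UAS reporter mRNA defines the endpoint, with induction over DMSO-treated wells scored as activity. Transiently transfected human hepatoma HepG2 cells expressing exogenous NR–Gal4 proteins are exposed to test chemicals for 24 h.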
row,Compound,outcome
1,CC(O)C#CC(C)O (centres undefined),inactive
2,FC(F)(F)C(F)(F)C(F)(F)C(F)(F)C(F)(F)C(F)(F)CC[Si](Cl)(Cl)Cl,inactive
3,Cc1cc(O)c(C(C)(C)C)cc1C(C)(C)C,inactive
4,CCCCCCCCCCCCC[N+](C)(C)Cc1ccccc1,inactive
5,CCn1c2ccccc2c2ccccc21,inactive
6,CC(C)(C)C(=O)C1C(=O)c2ccccc2C1=O,inactive
7,O=S(=O)(OCC(F)(F)F)C(F)(F)C(F)(F)C(F)(F)C(F)(F)F,inactive
8,CCCCCCCC/C=C\CCCCCCCC(=O)N(C)CC(=O)O,inactive
9,O=C=Nc1cccc2c(N=C=O)cccc12,inactive
10,Nc1cccnc1N,inactive
11,O=C(F)C1(F)C(F)(F)C(F)(F)C(F)(F)C(F)(F)C1(F)F,inactive
12,Oc1ccc2c(c1)CCC2,inactive
13,O=C1C=CC(=O)N1c1ccccc1,inactive
14,OCCCC(F)(F)C(F)(F)C(F)(F)C(F)(F)C(F)(F)C(F)(F)C(F)(F)C(F)(F)F,inactive
15,O=C(O)C(F)(F)C(F)(F)C(F)(F)OC(F)(F)F,inactive

# Target: Retinoic acid receptor alpha (Homo sapiens) (UniProt P10276)
# Sequence (P10276 whole entry, looked up): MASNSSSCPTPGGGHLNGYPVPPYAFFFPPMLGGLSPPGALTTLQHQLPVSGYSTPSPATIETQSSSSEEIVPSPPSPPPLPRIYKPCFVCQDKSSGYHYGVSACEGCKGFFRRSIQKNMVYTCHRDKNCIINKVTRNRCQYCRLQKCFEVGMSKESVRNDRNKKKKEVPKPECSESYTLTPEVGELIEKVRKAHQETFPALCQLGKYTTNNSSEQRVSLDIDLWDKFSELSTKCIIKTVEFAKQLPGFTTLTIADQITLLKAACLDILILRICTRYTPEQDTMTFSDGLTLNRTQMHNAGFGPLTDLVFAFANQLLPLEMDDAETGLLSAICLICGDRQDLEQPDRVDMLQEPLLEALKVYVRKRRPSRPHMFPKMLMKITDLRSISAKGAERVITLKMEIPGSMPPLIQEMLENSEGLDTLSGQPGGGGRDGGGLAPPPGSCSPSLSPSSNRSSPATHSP
# Experiment: ATG_RARa_TRANS: Attagene TRANS-FACTORIAL HepG2 Assay for human Retinoic Acid Receptor alpha (RARa) (AID 2283005; active = hit-call score of the fitted dose curve at least 0.9, where 1 is the maximum;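 as to AC50: potency for increased reporter signal meaning RARa activation over DMSO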)
# Conditions: not given
# Method in brief: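 HepG2 cells transiently transfected with multiple reporter units expressing chimeric RARα-GAL4 fusion, with GAL4-UAS-driven reporters. After 24 h compound exposure, reporter mRNA induction quantified by RT-PCR and capillary electrophoresis with fluorescent labeling; gain-of-signal fitted relative to DMSO control.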
Compound,outcome,AC50
CC(O)C#CC(C)O (centres undefined),inactive,–
Cc1cc(O)c(C(C)(C)C)cc1C(C)(C)C,inactive,–
CCCCCCCCCCCCC[N+](C)(C)Cc1ccccc1,inactive,–
CCn1c2ccccc2c2ccccc21,inactive,–
COC(F)(C(F)F)C(F)(F)F (centres undefined),inactive,–
CC(C)(C)C(=O)C1C(=O)c2ccccc2C1=O,inactive,–
O=S(=O)(O)CCC(F)(F)C(F)(F)C(F)(F)C(F)(F)F,inactive,–
CCCCCCCC/C=C\CCCCCCCC(=O)N(C)CC(=O)O,inactive,–
Nc1cccnc1N,–,70.8 µM (active)
O=C(F)C1(F)C(F)(F)C(F)(F)C(F)(F)C(F)(F)C1(F)F,inactive,–
Oc1ccc2c(c1)CCC2,inactive,–
Cc1cnccn1,inactive,–
O=C1C=CC(=O)N1c1ccccc1,inactive,–
OCCCC(F)(F)C(F)(F)C(F)(F)C(F)(F)C(F)(F)C(F)(F)C(F)(F)C(F)(F)F,inactive,–

# Read-out: not listed separately
# Experiment: BSK_3C_Proliferation: Cell Proliferation Assessment in the BioMAP Diversity Plus: 3C Assay (AID 2283006);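 as to AC50: potency may reflect either rise or fall in cell number versus DMSO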
# Conditions: primary human endothelial cells (HUVEC)
# Method in brief: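 HUVEC, sub-confluent; 48 h chemical exposure; 10% TCA fix, 0.1% SRB stain, A560 total protein. Gain or loss of signal fitted both directions vs DMSO control.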
Compound,outcome,AC50
CCOC(=O)CC(=O)C(F)(F)C(F)(F)F,inactive,–
CCN(CC)c1ccc(C=O)c(O)c1,inactive,–
FC(F)(F)C(F)(F)C(F)(F)CC1CO1 (centres undefined),inactive,–
OCC(O)CC(F)(F)C(F)(F)C(F)(F)C(F)(F)F (centres undefined),inactive,–
OC(O)C(F)(F)C(F)(F)F,inactive,–
NC(O)(C(F)(F)F)C(F)(F)F,inactive,–
FC(F)(F)C(F)(F)C(F)(F)C(F)(F)C(F)(F)C(F)(F)CC[Si](Cl)(Cl)Cl,inactive,–
O=C=NCc1cccc(CN=C=O)c1,inactive,–
Cc1cc(O)c(C(C)(C)C)cc1C(C)(C)C,–,2.36 µM (active)
NC(=O)C(F)(F)C(F)(F)C(F)(F)F,inactive,–
C=CC(=O)OCC(F)(F)C(F)(F)C(F)(F)COC(=O)C=C,–,8.32 µM (active) and 9.46 µM (active)
Cc1ccc(S(=O)(=O)C(I)I)cc1,–,0.593 µM (active)
COC(F)(C(F)F)C(F)(F)F (centres undefined),inactive,–
CC1=CC2C3C=CC(C3)C2C1C (centres undefined),inactive,–
O=S(=O)(O)CCC(F)(F)C(F)(F)C(F)(F)C(F)(F)F,inactive,–
O=S(=O)(OCC(F)(F)F)C(F)(F)C(F)(F)C(F)(F)C(F)(F)F,inactive,–
O=C(O)C(F)(F)C(F)(F)C(F)(F)C(=O)O,inactive,–
OCC(F)(F)C(F)(F)C(F)(F)C(F)(F)C(F)(F)C(F)(F)CO,inactive,15.6 µM (active)
O=C=Nc1cccc2c(N=C=O)cccc12,inactive,–
CC(C)(C)c1cc(CCC(=O)NCCCCCCNC(=O)CCc2cc(C(C)(C)C)c(O)c(C(C)(C)C)c2)cc(C(C)(C)C)c1O,inactive,–
CCN(CC)c1ccc2c(c1)Oc1cc(N(CC)CC)ccc1C21OC(=O)c2ccccc21,–,5.03 µM (active)
O=C(F)C1(F)C(F)(F)C(F)(F)C(F)(F)C(F)(F)C1(F)F,inactive,–
Cc1cnccn1,inactive,–
Nc1cc([N+](=O)[O-])cc(Cl)c1O,inactive,–
OCCCC(F)(F)C(F)(F)C(F)(F)C(F)(F)C(F)(F)C(F)(F)C(F)(F)C(F)(F)F,–,7.56 µM (active) and 9.56 µM (active)
O=C(O)C(F)(F)C(F)(F)C(F)(F)OC(F)(F)F,inactive,–
CCN=C1C=CC(=C(c2ccc(N(CC)CC)cc2)c2ccc(N(CC)CC)cc2)c2ccccc21,–,888 nM (active) and 871 nM (active)
O=C(O)CCC(F)(F)C(F)(F)C(F)(F)F,inactive,–
CCN(CC)c1ccc(C=O)cc1,inactive,–
